Reference: PubChem BioAssay AID686978 (National Center for Advancing Translational Sciences (NCATS), 2013)
The campaign covered roughly 420,000 compounds. About 64,000 (15%) were called active. Inconclusive results (about 27%) are left out. Not all results are given here. Unmarked numbers belong to inactive results. The call rests on the fitted dose curve; in most records, active means well fitted inhibition curve with a large enough effect; inconclusive means small, poorly fitted or top-dose-only effect; inactive means flat fitted curve, though single readings scatter.

Test: qHTS for Inhibitors of human tyrosyl-DNA phosphodiesterase 1 (TDP1): qHTS in cells in absence of CPT; further: nearly all actives have a fitted effect of over 55% in size
Conditions: DT40 Tdp1-/- hTDP1 cells, no CPT, ATP luminescence, 48 h; activity change, negative = growth inhibition: at 46.2 µM (top of the series)
Outline: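 Seeded 400 DT40-hTDP1 cells/well (vehicle DMSO, no 20 nM CPT); pinned compounds; ≥48 hr at 37 °C; CellTiter-Glo luminescence as viability measure.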
On the % scale 0 is the no-effect control and ±100 the full control effect; potency means the concentration at half of the fitted maximal effect.

SMILES | activity change, negative = growth inhibition [%] | Potency
CC(=O)N1c2ccc(S(=O)(=O)N3CCC(C(=O)N4CCN(c5ccccc5)CC4)CC3)cc2CC1C (stereo not drawn) | – | 20.6 µM (active)
CCOCCn1c(C(C)C)nc2ccccc21 | -25.3 | –
CNC(=O)NCCN1CCCC1=O | -19.7 | –
CN1CCN(C(=O)c2ccc(NC(=O)c3ccc(Br)o3)cc2)CC1 | -22.7 | –
O=C(COC(=O)c1ccccc1OCCOc1ccccc1)Nc1cccc(Br)c1 | -20.2 | –
CC(NC(=O)CCCC1CCCCC1)c1ccc(S(N)(=O)=O)cc1 (stereo not drawn) | -26.5 | –
CSc1nsc(SC)c1NC(=O)OC1CCCCC1 | -24.9 | –
O=C1CC(Cc2ccc(Cl)cc2)C(=O)N1c1cc(Cl)ccn1 (stereo not drawn) | 5.45 | –
CCOc1ccc(S(=O)(=O)Nc2nc3cc(OC)ccc3s2)cc1 | 4.1 | –
Cc1ccccc1CN1CCNC(=O)C1CC(=O)NCCC1=CCCCC1 (stereo not drawn) | 7.28 | –
COc1ccc(N=C(C)c2sc3ccccc3c2O)cc1 | 0.494 | –
CN(C)c1ccc(CSc2ccccc2)cc1 | -5.38 | –
Cc1ccc(OCCOc2cccc(/C=N/NC(N)=O)c2)cc1 | 9.86 | –
COc1c(F)c(F)c(-c2csc(N)n2)c(F)c1F | -28.9 | –
CC(C)c1cc(C(=O)N/N=C/c2ccoc2)c(O)c(C(C)C)c1 | 12.3 | –
CCN1C(=O)N[C@@H](c2ccccc2)C(C(=O)OC)=C1C | -14.8 | –
CCOC(=O)[C@H]1CCC[C@@H](NS(=O)(=O)c2ccc(NC(C)=O)cc2)C1 | -27.8 | –
CC(=O)OC(C(=O)NCCc1ccccc1)c1cccnc1 (stereo not drawn) | -11.2 | –
COc1ccc(C(=O)COC(=O)CN2C(=O)C3CC=CCC3C2=O)c(OC)c1 (stereo not drawn) | -1.18 | –
O=C(Nc1cccc(S(=O)(=O)NC2=NCCC2)c1)C1CCCCC1 | 21.7 | –
Cn1c(=N)n(CC(O)c2ccccc2)c2ccccc21 (stereo not drawn) | -21.3 | –
Cc1cc(C)cc(N)c1 | -1.73 | –
CCOC(=O)c1ccc(-c2ccc(/C=C(\C#N)C(=O)Nc3ccc(OCC)cc3)o2)cc1 | 1.66 | –
CCN1CCN(C(=O)/C=C\C(=O)O)CC1 | -12 | –

SMILES | activity change, negative = growth inhibition [%] | Potency
CC1(C)OC(=O)C2=C(C[C@@H](C3CCCCC3)O[C@@H]2c2ccc(Cl)cc2)O1 | – | 20.6 µM (active)
CCCNC(=O)c1c(N)n(-c2ccc(S(N)(=O)=O)cc2)c2nc3ccccc3nc12 | -11.3 | –
O=C(NCCN1CCOCC1)[C@H](Cc1ccccc1)N1C(=O)c2ccccc2C1=O | -28.8 | –
O=c1ccc(-c2ccc(S(=O)(=O)Nc3ccccc3)o2)n[nH]1 | -10.7 | –
COc1cc(NC(=S)NCc2ccc(S(N)(=O)=O)cc2)cc(OC)c1 | -21.2 | –
Cc1ccccc1NC(=O)CSc1nc2ccc(Nc3nc(N4CCOCC4)nc(N4CCOCC4)n3)cc2s1 | – | 14.6 µM (active)
Cc1ccc(NC(=O)C2CC(c3ccc(F)cc3)=NO2)cc1 (stereo not drawn) | -8.36 | –
CC1CCC(NC(=O)c2ccc(N3CCCC3=O)cc2)CC1 (stereo not drawn) | 2.73 | –
Cc1[nH]c2ccccc2c1/C=N/NC(=O)CNC(=O)c1ccc2c(c1)OCO2 | -24.4 | –
COc1cccc(CNC(C)C(=O)Nc2ccc(S(=O)(=O)N3CCCC3)cc2)c1 (stereo not drawn) | -11.5 | –
CC(=O)C[C@@H]1OC[C@H](CO)N1S(=O)(=O)c1ccc(C)cc1 | 11 | –
CCOc1ccc(NC(=O)CSc2c3c(nc4ccccc24)CCCC3)cc1 | – | 16.4 µM (active)
CC1CCc2c(sc(NC(=O)c3ccc(Cn4cc(Br)cn4)o3)c2C(N)=O)C1 (stereo not drawn) | -20.8 | –
CCCSc1nc2[nH]ncc2c(=O)[nH]1 | 3.13 | –
COc1cccc(S(=O)(=O)NCc2ccc(C(=O)NCc3ccccn3)cc2)c1 | – | 0.92 µM (active)
COc1ccc(C2/C(=C(/O)c3ccccc3)C(=O)C(=O)N2c2ncccn2)cc1OC (stereo not drawn) | 16.9 | –
O=C(Oc1ccc([N+](=O)[O-])cc1)c1ccc2ccccc2n1 | -13.7 | –
CN(N)c1nc(N2CCCC2)nc(N2CCCC2)n1 | -15.5 | –
Cc1ccc(CSc2nc(-c3ccccc3)c(C#N)c(=O)[nH]2)cc1 | 6.61 | –
CC[C@]12c3[nH]c4cc(CCC(=O)N(C)C)ccc4c3CCN1C(=O)[C@@H](CC(=O)NCCCn1ccnc1)C[C@@H]2C(=O)N1CCN(C(=O)C2CC2)CC1 | 0.652 | –
Brc1cccc(-c2nnc3n2CCC3)c1 | -3.77 | –
Cn1nnnc1SCC(=O)Nc1cccc(S(=O)(=O)N2CCCCC2)c1 | -6.39 | –
CCN1CCCC1CNC(=O)Cn1cnc2ccc(S(=O)(=O)N3CCC(C)CC3)cc2c1=O (stereo not drawn) | 14.1 | –
CC1CCCN(S(=O)(=O)c2ccc3[nH]c(=O)cc(C(=O)NCCc4ccc(Cl)cc4)c3c2)C1 (stereo not drawn) | 3.52 | –

SMILES | activity change, negative = growth inhibition [%] | Potency
Cc1ccc2cccc(OCCCOc3ccccc3CO)c2n1 | – | 23.1 µM (active)
O=C(CCN1CCc2ccccc2C(O)(c2ccccc2)C1)c1ccc2c(c1)OCCO2 (stereo not drawn) | – | 2.91 µM (active)
Cc1c(CN2CCC(n3nccc3NC(=O)CCc3ccccc3)CC2)cnn1C | 22.2 | –
CC(C)C(C)NC(=O)COc1ncnc2ccccc12 (stereo not drawn) | 2.12 | –
CSCCC(NC(=O)c1ccccc1)C(=O)N1CCCCCCC1 (stereo not drawn) | -4.61 | –
COc1ccc(CN2CCN(Cc3ccc(OC)c(OC)c3OC)CC2)cc1 | -19.3 | –
CCOc1cccc(-n2nnnc2-c2ccc(OC)cc2)c1 | – | 2.91 µM (active)
Cc1cccc(N2CCN(C(=O)CCS(=O)(=O)c3ccc4c(c3)NC(=O)C(C)S4)CC2)c1C (stereo not drawn) | – | 25.9 µM (active)
Cc1ccc(SCC(=O)c2cc(C)c(OC(=S)N(C)C)c(C)c2)cc1 | – | 18.4 µM (active)
O=[N+]([O-])c1ccc(NC(=S)N2CCN(c3ccccn3)CC2)cc1 | – | 11.6 µM (active)
O=c1oc2cc(O)ccc2cc1-c1ccc(F)cc1 | – | 14.6 µM (active)
O=C(Nc1ccc(Cl)cc1)C1Cc2c(-c3ccc4c(c3)OCO4)ccnc2O1 (stereo not drawn) | – | 20.6 µM (active)
CCOC(=O)Cn1c(N)c(C(=O)OC)sc1=S | 1.23 | –
COc1ccc(S(=O)(=O)N2CCN(C(=O)c3cccs3)CC2)cc1OC | -24.8 | –
N#C/C(=C\c1ccccc1)c1n[nH]c(Cn2cncn2)n1 | -7.47 | –
COc1ccc(-c2nc(S(=O)(=O)c3ccccc3)c(N3CCCCC3)o2)cc1 | – | 18.4 µM (active)
Cc1cccc([C@@H]2[C@@H]3C(=O)N(C)C(=O)[C@@H]3[C@@H]3C(=O)Nc4ccccc4C(=O)N23)c1 | -7.16 | –
Cc1ccsc1C(=O)N[C@@H](C)c1nnc2ccccn12 | -7.07 | –
CCOC(=O)N1CCN(CC(=O)c2ccc3c(c2)CCN3)CC1 | -13.7 | –
O=C(O)Cc1ccc(NC(=O)c2cccs2)cc1 | -24.9 | –
C=CCNc1nc(C)nc(OC)n1 | 7.1 | –
CCOC(=O)N1CCN(C(=O)c2cn(C)c3ccc(S(=O)(=O)N4CCCC4)cc3c2=O)CC1 | -3.52 | –
Nc1ncnc2nnsc12 | -6.84 | –
CCN(CC)S(=O)(=O)c1ccc2nc(COC(=O)c3n[nH]c4ccccc34)[nH]c2c1 | -17.7 | –

SMILES | activity change, negative = growth inhibition [%] | Potency
O=C(C1CCC1)N1CCN(c2ccccc2)CC1 | -3.02 | –
COCCn1c(C)cc(C(=O)CN2c3cccc4cccc(c34)S2(=O)=O)c1C | -1.18 | –
COc1cc(C(=O)N2CCN(C(=O)COc3cccc(C)c3)CC2)cc(OC)c1OC | -12.4 | –
O=C1Nc2ccc(Br)cc2/C1=N/N=C/C1=C(N2CCOCC2)C(=C\c2ccccc2)/CC1 | – | 23.1 µM (active)
CN(C(=O)COC(=O)Cn1cnc2c1c(=O)n(C)c(=O)n2C)C1(C#N)CCCCC1 | 0.855 | –
CN(C)S(=O)(=O)c1cccc(C(=O)OCC(=O)N2CCCC2=O)c1 | 26.4 | –
O=C(OCC(=O)N1CCCCC1)c1ccc(OC(F)(F)F)cc1 | -11.7 | –
COc1cc(/C=C2\C(=N)N3N=C(CC(=O)N4CCOCC4)SC3=NC2=O)cc(OC)c1OC | 12.8 | –
O=C(NCCc1ccccc1)c1c[nH]c2ccc(F)cc2c1=O | -17.7 | –
CCOC(=O)c1c(NC(=S)Nc2ccccc2C)sc2c1CCC2 | -3.31 | –
O=C(Nc1ccccc1)Nc1nc2ccccc2s1 | -2.58 | –
CCc1cccc(C)c1N(C(=O)Cn1c(CO)nc2ccccc21)C(C)COC (stereo not drawn) | -20.8 | –
CCn1c(SCC(=O)Nc2ccc3c(c2)OCCO3)nnc1-c1ccncc1 | -7.98 | –
Fc1ccc2nc(-c3ccccc3)nc(SCc3nnc(-c4ccccc4)o3)c2c1 | – | 23.1 µM (active)
O=C(CNCCC1=CCCCC1)Nc1ccccc1N1CCCCCC1 | – | 23.1 µM (active)
C/C(=N\NC(=S)NC1CCCCC1)c1ccc(C)o1 | – | 23.1 µM (active)
O=C1c2cccc3cccc(c23)C(=O)N1CCCCCc1n[nH]c(=S)o1 | -12.8 | –
COc1cc2[nH]c(=S)n(Cc3ccc(C)o3)c(=O)c2cc1OC | -18.2 | –
O=[N+]([O-])c1cc(C(F)(F)F)ccc1NN=C1CCCC1 | -18 | –
C=CC(=O)c1ccc2ccccc2c1 | – | 2.31 µM (active)
O=C(COc1ccccc1F)NNC(=O)c1ccc(N2CCCCC2)c([N+](=O)[O-])c1 | -82 | –
